Hits are enriched below; roughly 0.5% of the tested compounds scored in any of these assays.
E coli growth-1 – E. coli growth inhibition, primary screen, OD600 | AID 1053175, 2014 | OD600 absorbance (test concentration not listed) | 330,000 tested, 0.21% active | Escherichia coli growth, 23 h; stronger effect = lower value;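 active = OD600 absorbance below the run mean of sample wells minus 3.6 SD, in any replicate, cut at about 0.56 in these data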
phage Ecoli inh – growth loss of phage-infected E. coli, primary screen, RecBCD inhibitor project, absorbance, with phage, HTS. inhibition, % at 11.9 µM. 360,000 tested, 0.26% active. AID 651602, 2012; in the data active = inhibition above about 11%
AddAB inh – growth inhibition of E. coli expressing H. pylori AddAB, primary screen, AddAB inhibitor project, absorbance; inhibition, % at 11.9 µM; AID 435030, 2010; 330,000 tested, 0.29% active; in the data active = inhibition above about 12%;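 also: 0% = vehicle wells of infected cells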
Tat transport – E. coli Tat export inhibitors, primary screen, MC4100, TorA-mCherry reporter, fluorescence, single point | 340,000 tested, 0.036% active | AID 488895, 2010 | inhibition, % at 10 µM;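 active = mean replicate inhibition at least 50% and at least half of replicates individually reaching 50%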;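 also: exported cargo escapes ClpAP degradation while cytoplasmic cargo is degraded and loses fluorescence; 0% = median of neutral control wells and 100% = median of NaSCN control wells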
E coli growth-2 – E. coli V3065 growth inhibition, primary screen, counter-screen for AddAB inhibitor project, absorbance, OD600; 18 h; inhibition, % at 11.9 µM; 330,000 tested, 0.27% active;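 active = inhibition above the campaign's mean inhibition across all tested compounds plus 3 SD, cut at about 9.9% in these data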;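 also: uninfected addAB+ strain grown without phage in ampicillin broth; 0% = DMSO wells and 100% = ciprofloxacin 0.95 µg/ml wells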
AddAB confirm – growth loss of phage-infected E. coli expressing H. pylori AddAB, confirmation, AddAB inhibitor project, absorbance, E. coli V3065, T4 phage, triplicate. shares compounds with AddAB inh. OD; T4 phage with gene 2 nonsense mutations. inhibition, % at 11.9 µM. 880 tested, 64% active. AID 488942, 2010;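 active = mean inhibition above a set limit taken from the earlier primary screen, cut at about 13% in these data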;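 also: higher means less bacterial growth since AddAB block lets phage replicate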
RecBCD counter – growth loss of RecBCD+ E. coli with mutant T4 phage, counter-screen for AddAB inhibitor project, absorbance, V66 E. coli. OD growth. shares compounds with AddAB inh. AID 488955, 2010. 880 tested, 73% active. inhibition, % at 11.9 µM;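 active = mean inhibition above the mean of solvent-only control wells plus 3 SD, cut at about 4% in these data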;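 also: optical density read after an 18 h incubation at 37 °C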
bact viab count – bacterial viability inhibition counter-screen, confirmation, counter-screen for AddAB inhibitor project, absorbance | absorbance (AddAB counterscreen) | inhibition, % at 11.9 µM | 880 tested, 35% active | shares compounds with AddAB inh; in the data active = inhibition above about 25%
* marks the source's active call; other numbers are inactive results.

What do the screens show for `CCOC(=O)c1ccccc1NC(=O)CSc1ccc(-c2ccccn2)nn1`?
E coli growth-1: 0.7; phage Ecoli inh: 9; AddAB inh: 13*; Tat transport: 12; E coli growth-2: 13*; AddAB confirm: 6; RecBCD counter: 7.8*; bact viab count: 6

What do the screens show for `O=C(CSc1ccsc1[N+](=O)[O-])NCc1ccco1`?
E coli growth-1: 0.68; phage Ecoli inh: 8; AddAB inh: 30*; Tat transport: -8; E coli growth-2: 21*; AddAB confirm: 52*; RecBCD counter: 5.0*; bact viab count: 26*

How did CCNC(=S)NNC(=O)c1ccccn1 do in these assays?
E coli growth-1: 0.58; phage Ecoli inh: -1; AddAB inh: 4; Tat transport: -19; E coli growth-2: 0

How did COc1cc2nc(N(C)C)nc(N)c2cc1OC do in these assays?
E coli growth-1: 0.76; phage Ecoli inh: 0; AddAB inh: 1; Tat transport: -4; E coli growth-2: -2

Results for CC(=O)Nc1ccc2nc(NC(=O)c3ccc([N+](=O)[O-])o3)sc2c1 ?
E coli growth-1: 0.62; phage Ecoli inh: 1; AddAB inh: 15*; Tat transport: -12; E coli growth-2: 9; AddAB confirm: 41*; RecBCD counter: 5.7*; bact viab count: 12

How did CCCCCC(=O)NCc1c(C(F)(F)F)nn(C)c1N1CCOCC1 do in these assays?
E coli growth-1: 0.71; phage Ecoli inh: 0; AddAB inh: 98*; Tat transport: 0; E coli growth-2: 97*; AddAB confirm: -3; RecBCD counter: 1; bact viab count: 0

Results for Cc1cccc(C)c1-n1c(C)cc(C=NNC(=O)CC(=O)NC2CCCCC2)c1C ?
E coli growth-1: 0.75

How did CC=C(C)C(=O)N1CC2(CC(c3cccc(NC(=O)CCCCC)c3)=NO2)CC1C(N)=O (stereo not drawn) do in these assays?
E coli growth-1: 0.67

What do the screens show for `COc1cc([N+](=O)[O-])cc(C=NNC(=O)C(C)Nc2cccc(C)c2)c1O` (stereo not drawn)?
E coli growth-1: 0.67

What do the screens show for `O=C(Cc1ccc([N+](=O)[O-])cc1)NN=Cc1ccccc1F`?
E coli growth-1: 0.7

What do the screens show for `CC(=NNC(=O)CN(c1ccccc1)S(=O)(=O)c1ccccc1[N+](=O)[O-])C(C)(C)C`?
E coli growth-1: 0.65

What do the screens show for `CCC(=O)NC(c1ccccc1OC)c1ccc2cccnc2c1O` (stereo not drawn)?
E coli growth-1: 0.66; AddAB inh: 28*; Tat transport: -8; E coli growth-2: 24*; AddAB confirm: 18*; RecBCD counter: 23*; bact viab count: 15

Results for O=C1NCCO1 ?
phage Ecoli inh: 4; AddAB inh: 100*; Tat transport: 0; E coli growth-2: 101*; AddAB confirm: 0; RecBCD counter: -1; bact viab count: -3

What do the screens show for `COc1ccc2[nH]c3c(c2c1)CCNC3c1ccc([N+](=O)[O-])o1` (stereo not drawn)?
phage Ecoli inh: 4; AddAB inh: 41*; Tat transport: 5; E coli growth-2: 10*; AddAB confirm: 14*; RecBCD counter: 3; bact viab count: 1

Results for Cc1ccccc1NC(=O)c1ccc([N+](=O)[O-])o1 ?
E coli growth-1: 0.65; phage Ecoli inh: 10; AddAB inh: 24*; Tat transport: -9; E coli growth-2: 11*; AddAB confirm: 31*; RecBCD counter: 6.7*; bact viab count: 12

How did NC(=O)NN=Cc1ccc(-c2ccc([N+](=O)[O-])cc2)o1 do in these assays?
E coli growth-1: 0.67

How did O=C(NNC(=O)C1CCN(S(=O)(=O)c2c(Cl)cccc2Cl)CC1)c1ccccc1O do in these assays?
E coli growth-1: 0.69; phage Ecoli inh: 10; AddAB inh: 13*; Tat transport: 2; E coli growth-2: 10; AddAB confirm: 9; RecBCD counter: 6.2*; bact viab count: 6

How did O=C(NNC(=O)C1CCN(S(=O)(=O)c2ccccc2)CC1)c1ccccc1O do in these assays?
E coli growth-1: 0.71; phage Ecoli inh: 6; AddAB inh: 4; Tat transport: -4; E coli growth-2: 3

What do the screens show for `CCCC(=O)NC(c1cccs1)c1cc([N+](=O)[O-])c2cccnc2c1O` (stereo not drawn)?
E coli growth-1: 0.66; phage Ecoli inh: 3; AddAB inh: 5; Tat transport: -7; E coli growth-2: -1

How did O=C(Nc1nc(-c2cccs2)cs1)c1ccc([N+](=O)[O-])o1 do in these assays?
E coli growth-1: 0.52*; phage Ecoli inh: 10; AddAB inh: 13*; Tat transport: -19; E coli growth-2: 7; AddAB confirm: 85*; RecBCD counter: 7.5*; bact viab count: 13

What do the screens show for `CCn1cc(C(=O)NC(C)C)c(=O)c2cc(F)c(N3CCN(C(=O)c4ccco4)CC3)cc21`?
E coli growth-1: 0.087*; phage Ecoli inh: 5; AddAB inh: 89*; Tat transport: 9; E coli growth-2: 82*; AddAB confirm: 99*; RecBCD counter: 1; bact viab count: 35*

Results for O=C(Nc1cccc([N+](=O)[O-])c1)c1cccc(C(=O)Nc2cccc([N+](=O)[O-])c2)c1 ?
phage Ecoli inh: 2; AddAB inh: -2; Tat transport: -4; E coli growth-2: -3

How did Cc1ccc(C(=O)NNC(=S)NC(=O)c2ccco2)cc1 do in these assays?
E coli growth-1: 0.47*; phage Ecoli inh: 5; AddAB inh: 13*; Tat transport: -11; E coli growth-2: 9; AddAB confirm: 7; RecBCD counter: 10*; bact viab count: 3

Results for CC(=O)Oc1ccc(C=NNC(=O)c2ccc(N(C)S(=O)(=O)c3ccccc3)cc2)cc1 ?
E coli growth-1: 0.67

How did CSC(=S)N/N=C/c1ccc(N(C)C)cc1 do in these assays?
phage Ecoli inh: 3; AddAB inh: 16*; Tat transport: 5; E coli growth-2: 7; AddAB confirm: 53*; RecBCD counter: 7.4*; bact viab count: 30*

What do the screens show for `O=C(Nc1ccc(N2CCOCC2)cc1)c1ccc([N+](=O)[O-])o1`?
E coli growth-1: 0.61; phage Ecoli inh: 8; AddAB inh: 16*; Tat transport: -3; E coli growth-2: 13*; AddAB confirm: 69*; RecBCD counter: 8.5*; bact viab count: 20

How did O=C1C2CCCN2C(c2ccccc2)N1c1cccc(Cl)c1 (stereo not drawn) do in these assays?
E coli growth-1: 0.65; phage Ecoli inh: 2; AddAB inh: 119*; Tat transport: 2; E coli growth-2: 1; AddAB confirm: -3; RecBCD counter: 0; bact viab count: -3

Source: PubChem BioAssay
